Only a selection was taken, and hits are over-represented in it overall.
ALOX12 inh – inhibitors of human 12S-lipoxygenase ALOX12. P18054. purified 12hLO, xylenol orange hydroperoxide absorbance. Potency, µM (titrated, usually from 108 µM), for the others: at the top dose activity change, negative = inhibition, most hits filed as inhibitors. 580,000 tested, 1.1% active. AID 1671190; also: potency is read from the fitted curve at half-maximal effect
Target sequence (P18054 whole entry, looked up): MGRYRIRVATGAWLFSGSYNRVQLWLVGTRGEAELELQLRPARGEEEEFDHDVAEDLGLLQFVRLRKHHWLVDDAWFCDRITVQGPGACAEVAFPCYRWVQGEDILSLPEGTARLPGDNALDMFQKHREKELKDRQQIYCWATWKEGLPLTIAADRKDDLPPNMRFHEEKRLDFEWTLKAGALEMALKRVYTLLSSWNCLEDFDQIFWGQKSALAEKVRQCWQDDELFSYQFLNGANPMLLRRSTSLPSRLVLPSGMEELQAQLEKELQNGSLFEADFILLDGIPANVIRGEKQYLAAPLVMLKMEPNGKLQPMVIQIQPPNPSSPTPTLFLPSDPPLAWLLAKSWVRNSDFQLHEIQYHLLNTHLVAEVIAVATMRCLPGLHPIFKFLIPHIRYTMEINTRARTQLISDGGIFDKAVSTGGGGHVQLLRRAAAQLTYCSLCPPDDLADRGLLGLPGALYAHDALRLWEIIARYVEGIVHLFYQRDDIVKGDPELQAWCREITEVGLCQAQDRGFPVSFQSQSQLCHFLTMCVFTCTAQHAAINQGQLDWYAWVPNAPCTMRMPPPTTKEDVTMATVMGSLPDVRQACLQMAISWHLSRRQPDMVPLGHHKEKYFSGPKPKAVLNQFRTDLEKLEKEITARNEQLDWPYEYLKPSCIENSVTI
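Hydroperoxide product was detected by ferrous iron/xylenol orange as the 573 to 405 nm absorbance ratio. Arachidonic acid at 40 uM (final) was turned over for 30 min at room temperature by 150 nM human 12hLO, pH 7.0 Hepes buffer, after 15 min compound preincubation.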
IL-1B inflam inh – inflammasome signaling inhibition, IL-1 beta readout; THP-1 LPS/ATP IL-1B secretion, AlphaLISA, 16 h; stronger effect = lower value; activity change, % at 57.5 µM; 360,000 tested, 4.7% active; in the data active = activity change below about -50%; inconclusive = mostly about -30% to -49%
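Secreted IL-1B measured by AlphaLISA bead assay after 16 h compound exposure of THP-1 cells; compounds (final up to 57.5 uM) added 1 h before LPS (250 ng/mL) and ATP (1.25 mM) stimulation; lower signal means less secretion.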
HT1080 IDH1KD tx – toxicity to HT-1080 IDH1 knockdown cells (counter line); Potency, µM (series often up to 46.1 µM), for the others: top-dose activity, negative = toxicity, most hits filed as cytotoxic; HT-1080 IDH1 knockdown viability, ATP luminescence, 48 h; 360,000 tested, 2% active; AID 686971;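 also: potency is read from the fitted curve at half-maximal effect; 0% = DMSO wells and -100% = cell-free medium wells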
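Viability of IDH1-knockdown HT-1080 fibrosarcoma cells was assessed by CellTiter-Glo after 48 h at 37 °C with titrated compound; concentration-effect curves were classified by fit quality and response size.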
HT1080NT lethal – kills 2HG-producing HT-1080-NT fibrosarcoma cells. HT-1080-NT fibrosarcoma viability, CellTiter-Glo ATP luminescence, 48 h. Potency, µM (highest dose often 46.1 µM), without a hit: top-dose activity, negative = less viability, actives largely listed as cytotoxic. 360,000 tested, 1.6% active. AID 686970;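 also: NT is the 2HG producing partner of a matched IDH1 knockdown line; potency is read from the fitted curve at half-maximal effect; 0% = DMSO-treated cells and -100% = media-only wells without cells; nearly all actives have a fitted effect of over 55% in size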
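HT-1080-NT; 750 cells/well; 5% FBS RPMI; 48 h compound, 37 degrees C; CellTiter-Glo luminescence; curve fitting and curve-class assignment.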
TDP1 cell noCPT – qHTS for Inhibitors of human tyrosyl-DNA phosphodiesterase 1 (TDP1): qHTS in cells in absence of CPT; DT40 Tdp1-/- hTDP1 cells, no CPT, ATP luminescence, 48 h; Potency, µM (titrated, usually from 46.2 µM), for the others: at the highest dose activity change, negative = growth inhibition, hits mostly inhibitors; 420,000 tested, 15% active; also: potency is read from the fitted curve at half-maximal effect; nearly all actives have a fitted effect of over 55% in size
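Camptothecin absent (DMSO only). Human TDP1-complemented DT40 knockout cells, 400 cells/well, 37 °C for minimum 48 hr; ATP measured via CellTiter-Glo, 30 min dark incubation, luminescence.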
TDP1 cell CPT – growth inhibition of DT40 Tdp1-/-;hTDP1 cells with camptothecin (screen for TDP1 inhibitors); chicken DT40 Tdp1-/-;hTDP1 cells + 20 nM CPT, ATP luminescence, 48 h; Potency, µM (doses to about 46.2 µM), for the others: top-dose activity change, negative = growth inhibition, actives largely listed as inhibitors; 420,000 tested, 12% active; AID 686979; also: potency is read from the fitted curve at half-maximal effect; nearly all actives have a fitted effect of over 55% in size
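Chicken DT40 Tdp1-/- cells stably complemented with human TDP1 were seeded at 400 cells/well in medium containing 20 nM camptothecin, exposed to pin-transferred compounds, and grown at 37 °C for at least 48 hr. Viability was read as ATP luminescence.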
Starred values were filed as active, the others as inactive; ? = inconclusive; · = not tested or not shown; ! = not active in a repeat; [ ] = another dose, or the depositor's remark. Unless noted, calls follow the shape of the dose curve; as a rule, active = well fitted curve in the direction sought with a large enough effect; inconclusive = small, poorly fitted or top-dose-only effect, or another doubt; inactive = no such curve, though single readings can be large; an effect the other way counts as inactive or inconclusive. Unless noted, % is scaled to controls: 0 for no effect and ±100 for the full control effect.

SMILES	ALOX12 inh	IL-1B inflam inh	HT1080 IDH1KD tx	HT1080NT lethal	TDP1 cell noCPT	TDP1 cell CPT
O=C(Nc1cccc(C(F)(F)F)c1)c1c(Cl)cccc1Cl	-13%	·	·	·	·	·
COCCN(CCOC)Cc1coc(-c2cccc(F)c2)n1	-3%	·	·	·	·	·
CCn1c(=O)cc(C(F)(F)F)[nH]c1=S	-59%	10	18%	18%	?	-29%
Cc1cccc(NC(=O)c2cnn3ccccc23)c1C	-13%	-53*	?	-21%	2.1µM*	1.6µM*
CCC1=C(OC(=O)N(CC)CC)N2C(=O)OC(=NCCc3c[nH]c4ccccc34)[C@]2(Cc2ccccc2)[C@H]2C1=CC[C@H]1C(=O)N(C)C(=O)[C@H]12	-1%	-53*	-7%	-28%	?	?
CCSc1nnc2n1C(C)(C)Cc1ccccc1-2	0%[57.4 µM]	-10	-1%	2%	0%	-2%
Nc1c(C(=O)Nc2ccccc2)nnn1-c1ccc2c(c1)OCCO2	9%	-60*	-15%	-11%	?	-8%
Cc1ccc(O)c(C(=O)c2cc(C#N)c(=O)n(C(C)c3ccccc3)c2)c1 (configuration not stated)	3%	-15	-9%	-25%	15µM*	?
CCOC(CNC(=O)CS(=O)Cc1nc(-c2ccc(Cl)cc2)oc1C)OCC (configuration not stated)	14%	·	·	·	·	·
Cc1ccccc1NC(=O)C(C)Sc1ccccc1 (configuration not stated)	-8%	·	·	·	·	·
Fc1ccccc1-c1cc2c(cn1)CN(Cc1cccnc1)CCN2	21%[176 µM]	·	·	·	·	·
Cc1ccccc1NC(=O)c1cc(C(=O)c2cc(Cl)ccc2O)cn(-c2ccccc2C)c1=O	-13%	-8	?	?	23µM*	13µM*
COc1ccc(F)cc1S(=O)(=O)N1CCc2ccccc2C1	-1%	22	1%	-12%	-18%	-6%
COCCN1C(=O)[C@@H]2C[C@@H](CN2Cc2ccccc2F)Oc2ccccc21	-25%[176 µM]	·	·	·	·	·
Cc1c(C)c2c(OCC(=O)NCc3cccnc3)cc3c(c2oc1=O)CCC(C)(C)O3	8%	11	-4%	-9%	-10%	-5%
COC(=O)c1sc(NC(=O)c2ccc([N+](=O)[O-])o2)c(C#N)c1C	0%	?	-3%	0%	6.5µM*	9.2µM*
C#CC[N+](C)(C)CC#Cc1ccc(Cl)cc1	-1%	-67*	?	?	-29%	-11%
O=C(Nc1nnc(-c2ccccn2)o1)c1cccc(Cl)c1	2%	0	0%	-15%	?	?
Cc1ccc(NC(=O)C(C)c2ccc([N+](=O)[O-])cc2)cc1Cl (configuration not stated)	-12%	-104*	?	?	?	?
COCCN1C(=O)[C@H]2CN(Cc3cc(F)c(F)cc3F)C[C@H]2C1=O	44%	·	·	·	·	·
O=C(COc1ccc(Cl)cc1Cl)NCc1ccncc1	-29%	9	6%	-5%	-30%	-13%
C#CCSc1nccc(-c2nn(-c3ccc(C)cc3)ccc2=O)n1	?	71	-23%	-8%	26µM*	?
CSc1cccc(NC(=O)c2csc3c2CCCC3)c1	-1%	·	·	·	·	·
COc1ccc2c(C)c(CCC(=O)NCc3ccccc3)c(=O)oc2c1C	-6%	·	·	·	·	·
Cc1cccc(/C=C/C(=O)c2ccc(NC3=NCCCS3)cc2)c1	-17%	-87*	?	?	7.3µM*	13µM*
SMILES	ALOX12 inh	IL-1B inflam inh	HT1080 IDH1KD tx	HT1080NT lethal	TDP1 cell noCPT	TDP1 cell CPT
COC(=O)c1ccc2c(=O)n(Cc3ccc(C(=O)NC(C)C)cc3)c(=S)[nH]c2c1	7%	32	0%	-1%	23µM*	?
Cc1cccc(C)c1NC(=O)c1nc2ccccc2nc1N1CCN(C)CC1	5%	·	·	·	·	·
O=C(N/N=C/c1cccc(C(F)(F)F)c1)c1ccc(O)cc1	325%	-81*	-11%	-10%	-25%	5%
Cc1ccc(-n2nnnc2-c2cnn(-c3cccc(F)c3)c2C(F)(F)F)cc1	0%	1	-4%	-12%	-28%	?
Cc1ccc(NC(=O)COC(=O)CCC(=O)c2ccc(C(C)(C)C)cc2)c([N+](=O)[O-])c1	2%	-1	18%	9%	15µM*	?
O=C(NC1CCN(Cc2ccccc2)CC1)c1cc2n(n1)CC(c1ccc3c(c1)OCO3)OC2 (configuration not stated)	25%	·	·	·	·	·
O=C(CCCCCn1c(=O)[nH]c2ccccc2c1=O)N1CCN(c2cccc(C(F)(F)F)c2)CC1	-14%	·	·	·	0.58µM*	0.58µM*
O=C(COc1ccc(Cl)cc1Cl)N/N=C/c1ccc(OC2OC(CO)C(O)C(O)C2O)cc1 (configuration not stated)	14%	-12	-5%	-22%	-4%	-9%
COC(=O)C1CN(C2CC2)CCS(=O)(=O)N1Cc1cn(Cc2ccc(C)cc2)nn1 (configuration not stated)	-5%	·	·	·	·	·
Cc1c(C(=O)OC2CCCCC2)[nH]c2c1C(=O)CC(c1ccc(C(C)(C)C)cc1)C2 (configuration not stated)	3%	·	·	·	18µM*	21µM*
Fc1cccc(-c2nn[nH]n2)c1	25µM*	9	8%	8%	1%	-3%
CN(Cc1cccc(F)c1)C(=O)c1ccc(CS(C)(=O)=O)cc1	-1%	·	·	·	·	·
CC1(C)CC2CC(C)(CN2Cc2cccc([N+](=O)[O-])c2)C1 (configuration not stated)	?	36	5%	-1%	2%	-25%
CSc1cccc(NC(=S)NCCSc2ccc(Cl)cc2)c1	35µM*	·	·	·	·	·
N#Cc1cnc(NCc2ccc(Cl)cc2Cl)nc1	·	8	0%	-2%	3%	4%
Nc1ncnc2c1ncn2[C@@H]1O[C@H](CNC(=O)[C@@H](N)Cc2ccc(C(F)(F)F)cc2)[C@@H](O)[C@H]1O	35%	19	-3%	-1%	-3%	8%
Cc1cccc2c(C(=O)NCCN3CCOCC3)cc(-c3ccc(Cl)cc3)nc12	-7%	·	·	·	·	·
O=C(c1ccc(Br)o1)N1CCN=C1SCc1cccnc1	-8%	-54*	-3%	17%	-13%	?
CN1CCN(CCCN2c3ccccc3Sc3ccc(Cl)cc32)CC1	?	-64*!	21µM*!	15µM*!	21µM*	4.6µM*!
O=[N+]([O-])c1ccc(Nc2nc(NCCN3CCOCC3)nc(Nc3ccc(Cl)cc3)n2)cc1	·	·	·	·	10µM*	14µM*
CC1(C(=O)N2CCN(C(=O)c3ccco3)CC2)CC1(Br)Br (configuration not stated)	392%	-6	21%	15%	7%	8%

Assay outcomes from PubChem.
